From PubChem
Hits are enriched below; roughly 4.7% of the tested compounds scored in any of these assays.
TIM10 inh: TIM10 yeast growth inhibition. S. cerevisiae TIM10 strain growth, BacTiter-Glo luminescence, 24 h. inhibition, % at 10 µM. 1.4% of 330,000 active;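 active = inhibition of 40% or more at the single tested concentration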;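 note: wild-type TIM10 isogenic control strain grown at permissive 25 °C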
SKKanGAS inh: SKKanGAS growth inhibition; S. pyogenes SKKanGAS, kanamycin growth, BacTiter-Glo, 6 h; inhibition, % at 7.5 µM; 1.3% of 300,000 active;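 active = mean replicate score, as percent of positive control median, at least 50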;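 note: strain carries kanamycin resistance gene driven by streptokinase promoter and grows in 40 µg/ml kanamycin; loss of luminescence reflects streptokinase promoter inhibition or plain growth inhibition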
tim10-1 inh: tim10-1 yeast growth inhibition. S. cerevisiae tim10-1 ts strain growth, BacTiter-Glo, 24 h. inhibition, % at 20 µM. 2.2% of 330,000 active. AID 463190;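 active = inhibition of at least 40%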;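 note: mutant grown at 25 °C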
PfHsp90 set2: reduces growth (ATP signal) of yeast expressing P. falciparum Hsp90. S. cerevisiae expressing PfHsp90, BacTiter-Glo ATP, 48 h; yeast lacking PDR1 and PDR3 efflux regulators. inhibition, % at 9.4 µM. 0.32% of 310,000 active;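 active = every replicate shows inhibition above about 80%, whatever the replicate mean, limit read from the data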
tim23-1 inh: tim23-1 yeast growth inhibition | S. cerevisiae tim23-1 growth, BacTiter-Glo luminescence, 24 h | inhibition, % at 20 µM | 1.3% of 330,000 active | AID 463212;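 active = growth inhibition of the mutant yeast at or above 50%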;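 note: temperature-sensitive mutant grown at 25 °C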
EBI2 antag: antagonists of human EBI2 receptor. P32249. EBI2 beta-arrestin recruitment, luminescence, 7a,25-OHC stimulated. inhibition, % at 5 µM. 0.81% of 360,000 active. AID 651636; in the data active = inhibition above about 38%;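 note: enzyme fragment complementation signal reports receptor beta-arrestin coupling in cells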
Target sequence (P32249 whole entry, looked up, the tested form may be a part): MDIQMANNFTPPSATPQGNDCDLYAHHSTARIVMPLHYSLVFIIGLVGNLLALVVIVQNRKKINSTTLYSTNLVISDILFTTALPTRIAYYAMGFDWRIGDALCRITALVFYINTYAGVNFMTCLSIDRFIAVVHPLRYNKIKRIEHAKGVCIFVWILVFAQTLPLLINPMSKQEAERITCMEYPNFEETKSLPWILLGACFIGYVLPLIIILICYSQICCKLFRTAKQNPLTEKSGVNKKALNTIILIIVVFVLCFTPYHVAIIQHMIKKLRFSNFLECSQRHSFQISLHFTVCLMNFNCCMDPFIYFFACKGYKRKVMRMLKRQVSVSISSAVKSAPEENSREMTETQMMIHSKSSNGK
tim10-1 confirm: confirmation of tim10-1 mutant yeast growth inhibitors; shares compounds with tim10-1 inh; S. cerevisiae tim10-1 ts strain growth, BacTiter-Glo, 24 h; inhibition, % at 20 µM; 56% of 7,400 active;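 active = inhibition of yeast growth at or above a set limit in either of two repeat tests at 20 µM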;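 note: tim10-1 mutant grown at permissive 25 °C to find synthetic lethal compounds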
tim10 confirm: TIM10 yeast growth inhibition, confirmed. inhibition, % at 10 µM. AID 463215. shares compounds with TIM10 inh. S. cerevisiae tim10 strain growth, BacTiter-Glo luminescence, 24 h. 63% of 4,600 active;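 active = inhibition of yeast growth at or above a set limit in either of two replicates at 10 µM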; note: this counterscreen used the strain with wild-type TIM10
A number is an active result; - = inactive; ? = inconclusive; . = not tested or not shown.

SMILES	TIM10 inh	SKKanGAS inh	tim10-1 inh	PfHsp90 set2	tim23-1 inh	EBI2 antag	tim10-1 confirm	tim10 confirm
Cc1ccccc1CN1C(=O)CN(S(C)(=O)=O)CC1(C)C(=O)Nc1ccc2c(c1)OCCO2 (centres undefined)	.	.	.	.	.	-	.	.
Cc1ccc2cccc(NC(=S)NC(=O)c3ccn(C)n3)c2n1	48	-	41	-	-	-	-	45
Cc1ccc(SCCC(=O)N/N=C/c2ccccc2O)cc1	48	-	43	-	-	-	-	44
CCOC(=O)C(CC)c1cc2n(c(=O)c1C#N)CCC21OCCO1 (centres undefined)	.	.	.	.	.	-	.	.
COc1ccc(N2CC(C(=O)OCC(=O)c3ccc(C)cc3)CC2=O)cc1 (centres undefined)	-	-	-	-	-	-	.	.
Cn1c(N)c(C(=O)COC(=O)c2ccccc2C(=O)c2ccccc2)c(=O)n(C)c1=O	-	.	-	-	-	-	.	.
COc1ccccc1NC(=O)C[n+]1ccccc1C	-	-	-	-	-	-	.	.
CCOC(=O)c1ccc(N2C(=O)CC(N3CCCC(C)C3)C2=O)cc1 (centres undefined)	46	-	66	.	-	-	66	47
CCn1cc(C(=O)O)c(=O)c2cc(F)c(N3CCN(C(=S)Nc4ccccc4OC)CC3)cc21	-	-	-	-	-	-	.	.
CC(C)NC(=S)N/N=C/c1sc(N2CCCCC2)nc1-c1cccs1	50	-	53	-	-	-	48	35
O=C(NC(=S)NCCC1=CCCCC1)c1ccccc1Br	46	?	43	-	-	-	31	41
COc1ccccc1NS(=O)(=O)c1ccc(Cl)c(NC(=O)C(C)N2C(=O)c3ccccc3C2=O)c1 (centres undefined)	-	-	-	-	-	-	.	.
CCOC(=O)c1c(N)sc(C(O)(C(F)(F)F)C(F)(F)F)c1-c1ccc(F)cc1	41	-	43	-	-	-	-	-
COc1ccc(C)c2sc(N3CCCC3)nc12	44	-	44	.	-	-	33	-
C[C@H]1CC[C@H]2C(=O)N3[C@H](c4ccccc4Br)[C@@H](C)CC[C@H]3C(=O)N2[C@@H]1c1ccccc1Br	44	-	41	.	-	.	33	41
O=C(N/N=C/c1sc(N2CCCCC2)nc1-c1cccs1)C1CC1	47	-	47	-	-	-	36	36
O=C(NC1CCCC1)c1cccc(Oc2ccccc2)c1	42	-	46	-	-	-	-	32
O=C(NN1C(=O)/C(=C\c2cccnc2)SC1=S)C(c1ccccc1)c1ccccc1	40	-	46	-	-	-	39	-
O=C(Nc1nc2ccc(F)cc2s1)c1cccc(S(=O)(=O)N2CCc3ccccc32)c1	50	-	40	-	-	-	-	-
Cc1cccc(C(=O)Nc2nnc(-c3ccncc3)o2)c1	-	-	-	.	-	-	.	.
O=C(Nc1ccc([N+](=O)[O-])cc1Cl)c1cc(Cl)ccc1O	-	.	-	-	-	-	.	.
O=C1C2C3C=CC(CC3)C2C(=O)N1c1ccc(F)cc1 (centres undefined)	-	-	-	-	-	-	.	.
O=C(Cn1cnc2c(nnn2Cc2ccc(F)cc2)c1=O)Nc1ccc2c(c1)OCCO2	-	-	-	-	-	-	.	.
COc1ccc(C(=O)NC(C)c2ccc(-n3ccnc3)cc2)cc1[N+](=O)[O-] (centres undefined)	-	-	-	-	-	-	.	.
Cc1ccc2c(c1)sc(-c1ccc(N(C)C)cc1)[n+]2C	85	-	70	-	-	-	74	82
SMILES	TIM10 inh	SKKanGAS inh	tim10-1 inh	PfHsp90 set2	tim23-1 inh	EBI2 antag	tim10-1 confirm	tim10 confirm
CC(C)Cn1c2c(c(O)c(C(=O)Nc3nccs3)c1=O)CCCC2	55	-	43	-	-	-	39	-
Fc1ccc2c(c1)C(c1ccc(N3CCOCC3)cc1)=NNC(c1cccs1)=N2	55	-	42	.	-	-	-	36
CC1=Nc2ccccc2/C1=C\c1nc(-c2ccccc2)oc1O	45	-	42	-	-	-	34	35
CC(C)CC(=O)NC(=S)NCCc1ccccc1	46	-	47	-	-	-	-	-
COc1cccc(/C=c2\sc3nc(-c4cccs4)nn3c2=O)c1OC	51	-	42	-	-	-	33	-
COc1cccc(N2CCN(C3CC(=O)N(c4ccc(Cl)c(Cl)c4)C3=O)CC2)c1 (centres undefined)	41	-	55	-	-	-	31	40
CCCCN(CC)C(=O)C1CCC(=O)N(c2ccc(OC)cc2)C1c1ccc(OC)c(OC)c1 (centres undefined)	-	.	-	.	-	-	.	.
O=C(O)c1cc2c(ccc3ccccc32)oc1=O	-	-	-	-	-	-	.	.
COc1cc(OC)cc(OC(=O)c2cccc(S(=O)(=O)N3CCN(C)CC3)c2)c1	-	-	-	.	-	-	.	.
Nc1cc(=O)nc(SCC(=O)Nc2ccccc2Cl)n1-c1ccccc1	-	-	-	-	-	-	.	.
O=[N+]([O-])c1ccc(COc2cccc(CNc3ccc(Br)cc3)c2)cc1	-	-	-	-	-	-	.	.
CCOc1cc(/C=N/NC(=O)c2cc(-c3cccnc3)nc3ccccc23)ccc1O	44	-	45	-	-	-	38	-
CCOc1ccc(-c2nnc(N(CC)C(=O)C3CCC3)s2)cc1	43	-	43	-	-	-	31	35
COc1ccccc1C(=O)NC(=S)Nc1ccc(NC(=O)c2ccco2)cc1	-	?	-	-	-	-	.	.
Cc1c(Cl)cnc(NC(=O)COC(=O)c2ccc([N+](=O)[O-])s2)c1Cl	66	-	49	-	-	-	-	82
Cc1ccc(NC(=S)NNC(=O)C2CC2c2ccc(C)cc2)cc1 (centres undefined)	40	-	41	-	-	-	-	-
CCNC(=O)C1(C)CCN(C(=O)c2ccc(-c3ccccc3)cc2)C1 (centres undefined)	.	.	.	.	.	-	.	.
CCCCCc1c(-c2ccc(F)cc2F)ncn1CCc1ccccc1OC	.	.	.	.	.	-	.	.
CC1=C(C(=O)N2CCCCCC2)CC(CC(=O)NCCCCc2ccccc2)C(=O)N1Cc1ccccc1 (centres undefined)	.	.	.	.	.	-	.	.
O=c1oc(-c2ccccc2)cc(Cl)c1Cl	76	-	81	117	-	-	86	78
COc1ccccc1C(=O)NCCC(=O)NCC1COc2ccccc2O1 (centres undefined)	-	.	-	-	-	-	.	.
COc1ccc(OC)c(C(=O)COC(=O)c2cc(C)oc2C)c1	-	-	-	-	-	-	.	.
O=C(Nc1cccc(Cl)c1)NC1CCCCC1	50	-	41	.	-	-	33	-
O=C(Nc1ccncc1)c1cc(S(=O)(=O)N2CCOCC2)ccc1Cl	-	-	-	-	-	-	.	.
COc1ccc2c(=O)c(-c3cnn(-c4ccccc4)c3)c(C)oc2c1	70	-	48	-	-	-	-	65
CCOc1ccc(S(=O)(=O)N2CCN(C(=O)c3cc(C4CC4)nn3-c3ccccc3)CC2)cc1	-	.	-	-	-	-	.	.
